D3 antag – qHTS of D3 Dopamine Receptor Antagonist: qHTS; 2.5% of 360,000 active; max response, negative = inhibition, %; D(3) dopamine receptor (Homo sapiens), P35462; D3R cells, DiscoveRx beta-arrestin luminescence, antagonist mode; active compounds read low; in the data active = max response below about -50%; also: % is scaled to controls: 0 for no effect and ±100 for the full control effect
Target sequence (P35462 whole entry, looked up): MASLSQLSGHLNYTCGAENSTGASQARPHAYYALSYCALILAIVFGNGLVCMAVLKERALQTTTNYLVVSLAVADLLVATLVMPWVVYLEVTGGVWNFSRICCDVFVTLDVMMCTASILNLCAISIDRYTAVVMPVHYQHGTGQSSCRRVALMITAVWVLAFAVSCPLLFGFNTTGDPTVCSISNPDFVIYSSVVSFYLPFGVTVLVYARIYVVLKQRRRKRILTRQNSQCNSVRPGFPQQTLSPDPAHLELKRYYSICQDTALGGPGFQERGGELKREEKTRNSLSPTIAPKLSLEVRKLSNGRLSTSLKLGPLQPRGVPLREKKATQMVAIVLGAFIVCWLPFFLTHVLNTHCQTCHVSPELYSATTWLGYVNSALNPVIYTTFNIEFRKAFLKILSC
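Cells plated overnight at 1500 cells/well, then exposed to library compounds with dopamine controls for 90 minutes at 37 degrees C. DiscoveRx reagent added for 30–60 minutes at room temperature; luminescence read, quantitative HTS format.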
D3 ag – qHTS of D3 Dopamine Receptor Agonist: qHTS; D(3) dopamine receptor (Homo sapiens), P35462; D3R DiscoveRx beta-arrestin cells, luminescence, 90 min; max activation, %; 0.58% of 410,000 active; in the data active = max activation above about 30%; also: 0% is about no effect
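Cells at 1500/well, incubated overnight, then treated with pinned compounds (dopamine as control) for 90 min at 37 degrees C. DiscoveRx reagent added for 30 - 60 minutes at room temperature; luminescence read.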
D1 agonist – Allosteric Agonists of the Human D1 Dopamine Receptor: qHTS. D(1A) dopamine receptor (Homo sapiens), P21728. HEK293 T-REx D1 cells, calcium flux, agonist mode. activation, % at 2 µM. 1% of 360,000 active. AID 504660, 2011; in the data active = activation above about 30%; also: 0% is about no effect
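Inducible HEK293 T-REx D1 cells, force-coupled to calcium signalling, were plated at 4000 cells/well with tetracycline and held overnight at 30 C. After no-wash calcium dye loading, compound-evoked calcium rise over 180 s flagged agonists.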
D1 PAM – Potentiators of Human D1 Dopamine Receptor: qHTS; potentiation, % at 10 µM; D(1A) dopamine receptor (Homo sapiens), P21728; 0.036% of 360,000 active; HEK293 TREx D1 cells, calcium flux, dopamine EC20 potentiation; in the data active = potentiation above about 30%; also: 0% is about no effect
D1 antag – Antagonist of Human D 1 Dopamine Receptor: qHTS | HEK293 TREx D1 cells, calcium flux, dopamine EC80; active compounds read low | activity change, negative = inhibition, % at 10 µM | 3.2% of 360,000 active | AID 504652, 2011; in the data active = activity change below about -30%; also: % is scaled to controls: 0 for no effect and ±100 for the full control effect
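Antagonism measured as reduced calcium response to an EC80 dopamine addition following 180 s compound pre-read; cells were inducible HEK293 Trex D1 plated overnight at 30 C, read kinetically at 1 cycle/sec.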
* hit, by the source's call; u = inconclusive; x = not tested or not shown. Rows were chosen to be rich in hits. Some 6.1% of all compounds tested hit in one or more screens of this group.

SMILES	D3 antag	D3 ag	D1 agonist	D1 PAM	D1 antag
CCN(CCN(C)C)C(=O)Cn1ncc2c1-c1cc(C)ccc1OC2	-15	-5	2	-1	-33*
Cc1ccsc1C(=O)NNC(=O)CCN1CCN(c2ccccc2)CC1	u	4	-1	-2	-8
O=C(N/N=C/c1ccccn1)c1[nH]c2ccc([N+](=O)[O-])cc2c1-c1ccccc1	-60*	-8	3	-6	-10
CC(C)NC(=S)N(C)C1(c2ccccc2Cl)CCCCC1=O (configuration not stated)	-2	10	0	-2	27
Clc1ccc(OCCOCCNCc2ccccc2)cc1Cl	u	2	47*	-5	-26
CCOC(=O)CN(Cc1ccccc1)C(C(=O)NC1CCCCC1)c1ccc(C)cc1 (configuration not stated)	x	-16	8	-1	8
CCOC(=O)C1=C(C)N=c2s/c(=C/c3cccc([N+](=O)[O-])c3O)c(=O)n2C1c1ccc(OC)cc1OC (configuration not stated)	-55*	-21	1	4	-23
COc1ccccc1N1CCN(C(=O)c2cc(-c3ccc(C)c(F)c3)on2)CC1	x	21	2	-1	-81*
Cc1cccc(Cn2c(C)nc3ccc([N+](=O)[O-])cc3c2=O)c1	-10	1	10	-3	-33*
Cc1ccc(C(=O)Nc2cccc(-c3nc4cccnc4s3)c2C)cc1	x	-17	1	-3	-4
C/C(=N\NC(=O)c1cc(C)nc2ccccc12)c1ccccn1	-74*	-15	3	-1	-13
CC(C)(CO)NCc1cccc(OCc2ccc(Cl)cc2)c1	8	0	18	-7	-29
Cc1ccc(N(Cc2cccs2)C(=O)c2ccccc2)cc1	x	3	1	-1	-34*
COCOc1cccc(CN2CCC(C)(Oc3ccc(C(C)=O)cc3)C2)c1 (configuration not stated)	10	-6	x	x	x
COc1ccc(CCNC(=O)c2cc(Nc3cc(C)cc(C)c3)nc3ccccc23)cc1OC	x	-14	0	5	-25
CCN(CCCNC(=O)CSc1cc(=O)n(CC)c2ccccc12)c1cccc(C)c1	x	-5	4	2	-25
CC(C)c1ccc(NC(=O)C2CCCN(S(=O)(=O)c3cccc4nsnc34)C2)cc1 (configuration not stated)	x	2	1	0	5
COC(=O)c1scc(S(=O)(=O)C(C)(C)C)c1N	19	2	4	-1	-37*
COc1ccc(NC(=O)c2oc3ccccc3c2NC(=O)c2cc(C)cc(C)c2)c(OC)c1	x	6	3	0	-3
CCOC(=O)c1nnc2cc(-c3ccc(Br)cc3)nn2c1C	15	5	2	-2	5
Nc1cc2c3c(cccc3c1)C(=O)N(CCN1CCCC1)C2=O	-22	3	56*	0	-5
Cc1cc(C)c(C)c(OCCNCc2ccccc2)c1	-77*	-12	24	-3	5
COc1ccc(Cn2cc3c(-c4ccc(F)cc4)nnc-3c3cc(OC)c(OC)cc32)cc1	1	2	20	2	65
COc1ccc(/C=C(\C#N)C(=O)NCC2CCCO2)cc1OC (configuration not stated)	13	-1	2	1	7
Cc1ccc(-c2cn3nc(N4CCCC(C(=O)Nc5ccc(F)cc5)C4)sc3n2)cc1 (configuration not stated)	x	-1	-2	0	-4
N=c1n(Cc2ccccc2)c2ccccc2n1CC(O)COc1ccc(Cl)cc1Cl (configuration not stated)	4	2	87*	32*	-7
CCc1ccc(-c2nc(CN3CCC(C(=O)NCCc4ccc(OC)c(OC)c4)CC3)c(C)o2)cc1	-9	0	30*	-6	-25
C=CCNc1ncnc2c1[nH]c1ccc(Cl)cc12	1	3	35*	-2	x

Assay outcomes from PubChem.
